Data reported in PubChem BioAssay (NCI).
The panel holds about 83,000 compounds, 20% with a hit somewhere; the sample as a whole holds those more often.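 Results are percent growth after 48 hours of single-concentration exposure. 100 means growth as in untreated cells, lower positive values show inhibition; negative values down to -100 show cell death.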 The source made the active and inactive calls. The calls were made as follows: active = growth percent below 10; inactive = the rest.

Columns and labels:
Experiment in all cases: NCI-60 one-dose screen, 48 h (100 = growth as untreated, 0 = no growth, -100 = all killed)
Details in all cases: 10 µM unless noted
NCI-H23 lung = test system: NCI-H23 lung
NCI-H226 lung = test system: NCI-H226 lung
NCI-H322M lung = test system: NCI-H322M lung
HOP-62 NSCLC = test system: HOP-62 NSCLC
NCI-H460 lung = test system: NCI-H460 lung
NCI-H522 lung = test system: NCI-H522 lung
A549/ATCC NSCLC = test system: A549/ATCC NSCLC
786-0 renal = test system: 786-0 renal
COLO 205 colon = test system: COLO 205 colon
HOP-92 NSCLC = test system: HOP-92 NSCLC

Measured: growth

CC(=O)OC[C@]12CC[C@@H](C(=O)CBr)[C@@H]1[C@H]1CC[C@@H]3[C@@]4(C)CC[C@H](OC(C)=O)C(C)(C)[C@@H]4CC[C@@]3(C)[C@]1(C)CC2
inactive: NCI-H23 lung 95.4% | NCI-H226 lung 100% | NCI-H322M lung 103% | HOP-62 NSCLC 103% | NCI-H460 lung 105% | A549/ATCC NSCLC 106% | 786-0 renal 95.1% | COLO 205 colon 101%
active: NCI-H522 lung -63.9%

O=c1ccc(-c2nc(N3CCOCC3)c3ccccc3n2)c[nH]1
inactive: NCI-H23 lung 93.9% | NCI-H226 lung 91.7% | NCI-H322M lung 92.3% | HOP-62 NSCLC 99.6% | NCI-H460 lung 103% | NCI-H522 lung 98.9% | A549/ATCC NSCLC 97% | 786-0 renal 97.1% | COLO 205 colon 106%

Cc1ccc(-n2nc3c(c(C#N)c2=O)CC(c2ccccc2[N+](=O)[O-])C([N+](=O)[O-])=C3O)cc1 (stereo unspecified)
inactive: NCI-H23 lung 93.2% | NCI-H226 lung 92.1% | NCI-H322M lung 88% | HOP-62 NSCLC 84.6% | NCI-H460 lung 95.4% | NCI-H522 lung 89.4% | A549/ATCC NSCLC 90.1% | 786-0 renal 82.7%

Cc1ncc(C(=O)Nc2ccc(CN3CCN(C)CC3)c(C(F)(F)F)c2)cc1C#Cc1cnc(N)cc1C#N
inactive: NCI-H23 lung 30.6% | NCI-H322M lung 28% | HOP-62 NSCLC 42.3% | COLO 205 colon 21.5%
active: NCI-H226 lung -71% | NCI-H460 lung -77.6% | NCI-H522 lung -46.2% | A549/ATCC NSCLC -89.5% | 786-0 renal -65.5%

Cc1ccc(S(=O)(=O)Nn2c3c(cc(-c4nc5ccccc5s4)c2=O)CCCCCC3)cc1
inactive: NCI-H23 lung 94.8% | NCI-H226 lung 76.6% | NCI-H322M lung 100% | HOP-62 NSCLC 94.9% | NCI-H460 lung 104% | NCI-H522 lung 89.1% | A549/ATCC NSCLC 101% | 786-0 renal 101% | COLO 205 colon 119%

CCOC(=O)CCN(CC(C)C)C(=S)Nc1ccccc1
inactive: NCI-H226 lung 107% | NCI-H322M lung 107% | HOP-62 NSCLC 120% | NCI-H460 lung 107% | HOP-92 NSCLC 110% | NCI-H522 lung 101% | A549/ATCC NSCLC 101% | 786-0 renal 101%

CCOc1ccc(Nc2nc(-c3ccc4c(c3)NC(=O)CO4)cs2)cc1
inactive: NCI-H23 lung 45.7% | NCI-H226 lung 46.9% | NCI-H322M lung 84.8% | HOP-62 NSCLC 95.9% | NCI-H460 lung 40.7% | NCI-H522 lung 14.6% | A549/ATCC NSCLC 71.7% | 786-0 renal 71.1% | COLO 205 colon 88.5%

Cc1ccc(S(=O)(=O)NNC(=O)/C(=C\c2ccc(Cl)cc2)c2nc3ccccc3s2)cc1
inactive: NCI-H23 lung 96.4% | NCI-H226 lung 81.2% | NCI-H322M lung 92.7% | HOP-62 NSCLC 109% | NCI-H460 lung 86% | NCI-H522 lung 91.7% | A549/ATCC NSCLC 91.9% | 786-0 renal 99.5% | COLO 205 colon 117%

COc1ccc(C(=O)c2nc3ccccc3n2CC(=O)c2ccc(Cl)cc2)cc1
inactive: NCI-H23 lung 30.9% | NCI-H226 lung 37.5% | NCI-H322M lung 84.8% | HOP-62 NSCLC 42.4% | NCI-H460 lung 68.7% | A549/ATCC NSCLC 81.4% | 786-0 renal 34.7% | COLO 205 colon 111%
active: NCI-H522 lung -22.3%

O=C1Nc2ccccc2/C1=C\c1c(-c2ccccc2)nc2ccccn12
active: NCI-H23 lung 8.45%
inactive: NCI-H226 lung 57.6% | NCI-H322M lung 70.1% | HOP-62 NSCLC 41.3% | NCI-H460 lung 24.3% | NCI-H522 lung 22.3% | A549/ATCC NSCLC 47.1% | 786-0 renal 58.7% | COLO 205 colon 31%

CN(C)CCC(=O)c1ccc([N+](=O)[O-])cc1
active: NCI-H522 lung -23%
inactive: NCI-H23 lung 109% | NCI-H226 lung 94.8% | NCI-H322M lung 104% | HOP-62 NSCLC 98.6% | NCI-H460 lung 107% | A549/ATCC NSCLC 109% | COLO 205 colon 107%
